This note sets out measurements from PubChem BioAssay (NCATS).

Holding throughout (test): Primary qHTS to identify gynecologic anti-cancer compounds using libraries of approved drugs and bioactive compounds (AID 1345084); further: nearly all actives have a fitted effect of over 55% in size
The subject of one assay is C33A. As to conditions: Gynecologic cancer cell panel viability, ATPlite luminescence, 48 h; series mostly up to 57.5 µM. Summed up:
(§1)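 Five-concentration response, 48 h; readout is ATP-driven luciferase luminescence.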

The test system of another assay is Es-2. As to conditions: Gynecologic cancer cell panel viability, ATPlite luminescence, 48 h; series mostly up to 57.5 µM. An outline of the steps:
as §1

The next assay deals with HeLa. Particulars: Gynecologic cancer cell panel viability, ATPlite luminescence, 48 h; series mostly up to 57.5 µM. An outline of the steps:
as §1

Another assay relates to Hek293T. As to conditions: Gynecologic cancer cell panel viability, ATPlite luminescence, 48 h, control line for the selectivity index; series mostly up to 57.5 µM. Summed up: as §1
For the next assay, the system named is CAOV3. Particulars: Gynecologic cancer cell panel viability, ATPlite luminescence, 48 h; series mostly up to 57.5 µM. An outline of the steps: as §1
In another assay the test system is CASKI. As to conditions: Gynecologic cancer cell panel viability, ATPlite luminescence, 48 h; series mostly up to 57.5 µM. Summed up:
as §1

Values joined by “and” are separate entries in the source; they are usually repeats but may differ in a detail not shown here. Equal entries are not always repeated. Results filed as inconclusive are left out. Unmarked numbers belong to inactive results. Active and inactive are the calls of the source. The call rests on the fitted dose curve; in most records, active means well fitted cell-killing curve with a large enough effect; inconclusive means small, poorly fitted or top-dose-only effect, or effect the other way; inactive means flat fitted curve, though single readings scatter.
On the % scale 0 is the no-effect control and ±100 the full control effect; potency means the concentration at half of the fitted maximal effect.

Take `CC(C)NC[C@@H](O)COc1cccc2ccccc12`: the Potency entry with C33A, with Es-2, with HeLa and with Hek293T was “inactive” throughout.
On to `Nc1ccn([C@@H]2O[C@H](CO)[C@@H](O)C2(F)F)c(=O)n1`, for which the Potency result in the assay on C33A, in the assay with CASKI, in the assay on HeLa and in the assay on Hek293T was “inactive” in each case. For the same compound, the Potency with CAOV3 is 631 nM (active) and 1.12 µM (active).
`CC(C)N=C(N)/N=C(\N)Nc1ccc(Cl)cc1`: the Potency result with HeLa and in the assay with Hek293T was “inactive” throughout.
As to `O=C(O)CCCCC(=O)O`, the Potency result with C33A, in the assay with CASKI, in the assay with Es-2, in the assay with HeLa and with Hek293T was “inactive” each time.
As to `CC(=O)OCC(=O)[C@@]12OC(C)(C)O[C@@H]1C[C@H]1[C@@H]3C[C@H](F)C4=CC(=O)C=C[C@]4(C)[C@@]3(F)[C@@H](O)C[C@@]12C`, the Potency result in the assay on C33A, in the assay on CASKI, with Es-2, in the assay with HeLa and with Hek293T was “inactive” throughout.
With `COc1cccc(OC)c1C(=O)N[C@@H]1C(=O)N2[C@@H]1SC(C)(C)[C@@H]2C(=O)O`, the Potency entry in the assay with C33A, in the assay with CASKI, with Es-2, in the assay on HeLa and with Hek293T was “inactive” throughout.
As for `CCOC(=O)/C=C(C)/C=C/C=C(C)/C=C/c1c(C)cc(OC)c(C)c1C`, the Potency entry in the assay on C33A, in the assay on CAOV3, with CASKI, with Es-2, with HeLa and in the assay on Hek293T was “inactive” throughout.
`CCN1CCN(c2cc3c(cc2F)c(=O)c(C(=O)O)cn3C2CC2)CC1`: the Potency result with C33A, in the assay with CASKI, in the assay on Es-2, in the assay with HeLa and in the assay on Hek293T was “inactive” each time.
Consider `COc1cc(C(=S)N2CCOCC2)cc(OC)c1OC`, for which the Potency result with C33A, with CAOV3, in the assay with CASKI, with Es-2, in the assay with HeLa and in the assay with Hek293T was “inactive” in each case.
With `CCN1CCCC1=O`, the Potency result in the assay with C33A, with CAOV3, in the assay on CASKI, in the assay with Es-2, in the assay with HeLa and in the assay with Hek293T was “inactive” in each case.
With `CCN(CC)CCNC(=O)COc1ccc(Cl)cc1`, the Potency result in the assay on C33A, with CAOV3, in the assay with CASKI, in the assay with Es-2, in the assay with HeLa and in the assay on Hek293T was “inactive” in each case.
Consider `Nc1ccc(/C=C/c2ccc(N)cc2S(=O)(=O)O)c(S(=O)(=O)O)c1`, for which the activity change, negative = cytotoxicity in the assay on C33A was -2.85% [at 0.462 µM]; in the assay on CAOV3, -5.63% [at 0.462 µM]; in the assay on CASKI, -23.3% [at 0.462 µM]; with Es-2, 1.34% [at 0.462 µM]; in the assay with HeLa it was 9.69% [at 0.462 µM]; in the assay on Hek293T, 4.03% [at 0.462 µM].
Regarding `C#C[C@]1(OC(C)=O)CC[C@H]2[C@@H]3CCC4=C[C@@H](OC(C)=O)CC[C@@H]4[C@H]3CC[C@@]21C`, the Potency result in the assay on C33A, in the assay on CASKI, in the assay on Es-2 and in the assay with Hek293T was “inactive” each time.
`C#C[C@]1(O)CC[C@H]2[C@@H]3CCc4cc(OC5CCCC5)ccc4[C@H]3CC[C@@]21C`: the Potency result in the assay on C33A, in the assay on CAOV3, in the assay on CASKI, with Es-2, in the assay with HeLa and in the assay with Hek293T was “inactive” in each case.
As to `C/C=C/c1ccc(OC)cc1`, the Potency result in the assay on C33A, with CAOV3, in the assay with CASKI, in the assay with Es-2, in the assay with HeLa and with Hek293T was “inactive” each time.
As to `CN(C)/N=N/c1nc[nH]c1C(N)=O`, the Potency entry in the assay with CAOV3 was “inactive”.
Take `CCCCOc1cc(C(=O)NCCN(CC)CC)c2ccccc2n1`: the Potency result in the assay with C33A, in the assay with CASKI and with Hek293T was “inactive” each time.
Turning to `CC(=O)Oc1ccc2c(c1)CC[C@@H]1[C@@H]2CC[C@]2(C)[C@@H](O)CC[C@@H]12`, the Potency entry with C33A, with CAOV3, with CASKI, in the assay with Es-2 and in the assay on Hek293T was “inactive” each time. For the same compound, the Potency in the assay with HeLa is 6.31 µM (active).
Consider `C[C@]12C=CC(=O)C=C1CC[C@@H]1[C@@H]2[C@@H](O)C[C@@]2(C)[C@H]1CC[C@]2(O)C(=O)CO`, for which the Potency result with C33A, in the assay on CAOV3, in the assay on CASKI, with Es-2, with HeLa and in the assay with Hek293T was “inactive” each time.
As to `Oc1c(Cl)cc(Cl)cc1Sc1cc(Cl)cc(Cl)c1O`, the Potency result with C33A, in the assay on CAOV3, in the assay with CASKI, in the assay with Es-2, in the assay with HeLa and in the assay with Hek293T was “inactive” each time.
As to `CCCCCCCCCCCCCCCCOP(=O)([O-])OCC[N+](C)(C)C`, the Potency entry in the assay on C33A, with CASKI, with Es-2 and with Hek293T was “inactive” in each case.
`COc1ccc(CN2CCN(C(c3ccc(F)cc3)c3ccc(F)cc3)CC2)c(OC)c1OC`: the Potency entry in the assay with C33A, in the assay with CAOV3, with CASKI, in the assay with Es-2, in the assay with HeLa and in the assay with Hek293T was “inactive” in each case.
Take `O=C(OCCOCCO)c1ccccc1Nc1cccc(C(F)(F)F)c1`: the Potency result in the assay on C33A, with CAOV3, in the assay with CASKI, in the assay with Es-2, in the assay on HeLa and with Hek293T was “inactive” in each case.
As to `Cc1c(C(N)=O)cc([N+](=O)[O-])cc1[N+](=O)[O-]`, the Potency result in the assay with C33A, in the assay with CAOV3, with CASKI, in the assay on Es-2, in the assay with HeLa and in the assay with Hek293T was “inactive” throughout.
In the case of `CC(=O)OCC(=O)[C@@]1(O)CC[C@H]2[C@@H]3CCC4=CC(=O)C=C[C@]4(C)[C@H]3[C@@H](O)C[C@@]21C`, the Potency entry in the assay on C33A, in the assay with CAOV3, in the assay on CASKI, in the assay with Es-2, in the assay with HeLa and with Hek293T was “inactive” in each case.
Regarding `CN(C)CCCOc1nn(Cc2ccccc2)c2ccccc12`, the Potency entry with C33A, in the assay with CAOV3, in the assay with CASKI, with Es-2, in the assay with HeLa and with Hek293T was “inactive” throughout.
As for `O=c1[nH]c(=O)n([C@H]2C[C@H](O)[C@@H](CO)O2)cc1C(F)(F)F`, the Potency result in the assay on HeLa and in the assay on Hek293T was “inactive” each time.
Consider `C=C1C(=C/C=C2\CCC[C@]3(C)[C@@H]([C@H](C)/C=C/[C@@H](O)C4CC4)CC[C@@H]23)C[C@@H](O)C[C@@H]1O`, for which the Potency entry with C33A, in the assay with CAOV3, in the assay with CASKI, in the assay on Es-2, in the assay with HeLa and in the assay with Hek293T was “inactive” in each case.
Regarding `CCN(CC)C(=O)/C(C#N)=C/c1cc(O)c(O)c([N+](=O)[O-])c1`, the Potency entry with C33A, with CAOV3, with CASKI, with Es-2, in the assay on HeLa and in the assay with Hek293T was “inactive” each time.
Take `CC(O)C(=O)O` (centres undefined): the Potency entry with C33A, in the assay on CAOV3, in the assay with CASKI, in the assay on Es-2, with HeLa and in the assay with Hek293T was “inactive” in each case.
Turning to `Oc1ccc(Cl)c2cccnc12`, the Potency result in the assay with C33A, in the assay on CAOV3, in the assay with CASKI, with Es-2, with HeLa and with Hek293T was “inactive” each time.
